Test results as given in PubChem BioAssay.
Results filed as inconclusive are left out. The source made the active and inactive calls.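 The calls were made as follows, unless noted: active = viability at or under a set limit in both replicates, limit being median viability minus 3 SD (cut at about 48% in these data, passing the limit was not always enough); inconclusive = at or under the limit in just one replicate; inactive = at or above the limit in both replicates.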

Legend:
[1] = reducers of endogenous Her2 protein level, primary screen, SKBR3 breast tumor cells, AlphaScreen, ATP viability (AID 461;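 active = Her2 level under about 52% in both replicate screens, with viability over 70% of control, limit read from the data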;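 as to Her2 level: lower value means less Her2 protein in the cells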;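 as to viability: percent of carrier control wells set as 100% viability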); conditions: 18-24 h, measured here: SKBR3 viability, ATP luminescence, at 10 µM
[2] = target: Receptor tyrosine-protein kinase erbB-2 (Homo sapiens) (UniProt P04626); assay: as above; conditions: 18-24 h, at 10 µM, stronger effect = lower value
[3] = SK-BR-3 cell growth inhibitors, pilot screen, 24 h, human (AID 572;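 active = viability at or below 10% of carrier control in both of two separate runs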;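 also: compound exposure lasted between 18 and 24 h rather than exactly 24 h; 100% = carrier-treated control wells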); conditions: SK-BR-3 viability, CellTiter-Glo luminescence, at 10 µM, stronger effect = lower value
[4] = HUVEC growth inhibition – cell-based, human, primary screen (AID 575;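 active = viability at or below 30% in both replicate assays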;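 also: 100% = median of untreated cell wells with 0.1% DMSO on each plate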); conditions: HUVEC proliferation, CellTiter-Glo luminescence, 72 h; at 10 µM; stronger effect = lower value
[5] = growth inhibitors of H69AR lung tumor, primary screen, human, duplicate replicates (AID 580); conditions: H69AR lung tumor cells viability, ATP luminescence, 72 h; at 10 µM; stronger effect = lower value;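 also: 100% = mean luminescence of untreated wells and 0% = no signal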
[6] = reversal of MRP1-mediated doxorubicin resistance, pilot screen, H69AR cells, doxorubicin co-treatment (AID 601;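 active = viability loss from added drug above about 55%, and viability with drug at most 40%, in both replicates, limit read from the data, passing the limit was not always enough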); conditions: CellTiter-Glo, 72 h, at 10 µM; for differential viability (reversal): stronger effect = higher value
[7] = 384-well plate pilot, post-Golgi transport modulator project, inhibition of yeast transport mutant growth (AID 636; in the data active = inhibition above about 31%); conditions: absorbance 615 nm, about 18 h, stronger effect = higher value
[8] = growth suppression of yeast trafficking mutant, preliminary HTS, modulators of trafficking downstream of Golgi apparatus project, 1536-format plate, OD 615 nm (AID 637; in the data active = inhibition above about 30%); conditions: yeast transport mutant growth, absorbance 615 nm, 18 h; stronger effect = higher value
[9] = OD615 S. cerevisiae growth inhibition, permissive medium, pilot counter-assay, permissive growth control for S. cerevisiae lifespan shortening project (AID 705;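 active = growth inhibition above 25% in both replicates, a cutoff set 3 SD above the mean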); conditions: OD615, 24 h, at 10 µM, stronger effect = higher value
[10] = Restrictive medium S. cerevisiae growth inhibition, OD615, pilot screen of yeast lifespan reduction project, restrictive growth control (AID 706;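 active = growth inhibition above a set limit, 3 SD over mean compound inhibition, in both replicates, cut at about 43% in these data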;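 also: modified DeaD lifespan yeast strain shifted to restrictive glucose medium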); conditions: OD615, 48 h, at 10 µM, stronger effect = higher value
[11] = viability gain of MRP-1-high H69AR cells under doxorubicin, pilot screen, MRP-1 activator project, CellTiter-Glo, duplicate (AID 807;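 active = viability increase at or above a cutoff of the median across tested compounds plus 3 SD, cut at about 8.5% in these data, passing the limit was not always enough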;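 also: compound pretreatment 18-22 h then 72 h combined with doxorubicin; 0% = doxorubicin alone and 100% = vehicle without doxorubicin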); conditions: H69AR viability with doxorubicin, CellTiter-Glo luminescence; at 10 µM; stronger effect = higher value
[12] = growth suppression of beta-catenin knockout HCT116, pilot screen, human colon tumor cells (AID 823;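 active = cell viability at or below a set limit in both duplicate runs, the limit being the all-compound median minus 4 SD, cut at about 23% in these data, passing the limit was not always enough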;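 also: 0% = wells killed by 20 µM Hyamine and 100% = untreated DMSO cell wells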); conditions: CellTiter-Glo, 60 h, at 10 µM, stronger effect = lower value
[13] = growth suppression of PTEN-deleted HCT116, pilot screen, cell-based, HCT116 clonal line, CellTiter-Glo (AID 824;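 active = viability at or below 27.92% in each of two runs, the all-compound median minus 4 SD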;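 also: 0% = 20 µM Hyamine control and 100% = vehicle cell control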); conditions: 60 h, at 10 µM, stronger effect = lower value
[14] = inhibitors of the yeast RAM network, pilot screen, dse1pr::URA3 reporter, 5-FOA selection (AID 869;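 active = inhibition over a set limit, the all-compound mean plus 3 SD, in both replicate runs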;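 also: 0% = DMSO wells with no growth and 100% = 10 µM 1-NA-PP1 with full growth; RAM network block rescues cells from 5-FOA so hits raise OD615 growth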); conditions: S. cerevisiae dse1pr::URA3 5-FOA growth, OD615, 2 d; at 10 µM; stronger effect = higher value; strain carries analog-sensitive mutant Cbk1 kinase
[15] = RAM signaling pathway blockade in yeast – S. cerevisiae, Pdr1DBD-CYC8 efflux-inhibited sensitized strain, primary screen (AID 1298;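 active = RAM network inhibition above 8.4% in each of two replicates, 3 SD over the compound average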;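 also: 0% = DMSO untreated cells without growth and 100% = 10 µM 1-NA-PP1 full growth; higher means more yeast growth rescued from 5-FOA killing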); conditions: S. cerevisiae cbk1-as DSE1-URA3 strain, 5-FOA growth OD615, 2 d; at 50 µM; stronger effect = higher value
[16] = H69AR cells + 2 uM doxorubicin, measured here: viability with 2 uM doxorubicin, stronger effect = lower value
[17] = H69AR cells, compound alone cytotoxicity

Sequence of Receptor tyrosine-protein kinase erbB-2 (Homo sapiens) (P04626 whole entry, looked up): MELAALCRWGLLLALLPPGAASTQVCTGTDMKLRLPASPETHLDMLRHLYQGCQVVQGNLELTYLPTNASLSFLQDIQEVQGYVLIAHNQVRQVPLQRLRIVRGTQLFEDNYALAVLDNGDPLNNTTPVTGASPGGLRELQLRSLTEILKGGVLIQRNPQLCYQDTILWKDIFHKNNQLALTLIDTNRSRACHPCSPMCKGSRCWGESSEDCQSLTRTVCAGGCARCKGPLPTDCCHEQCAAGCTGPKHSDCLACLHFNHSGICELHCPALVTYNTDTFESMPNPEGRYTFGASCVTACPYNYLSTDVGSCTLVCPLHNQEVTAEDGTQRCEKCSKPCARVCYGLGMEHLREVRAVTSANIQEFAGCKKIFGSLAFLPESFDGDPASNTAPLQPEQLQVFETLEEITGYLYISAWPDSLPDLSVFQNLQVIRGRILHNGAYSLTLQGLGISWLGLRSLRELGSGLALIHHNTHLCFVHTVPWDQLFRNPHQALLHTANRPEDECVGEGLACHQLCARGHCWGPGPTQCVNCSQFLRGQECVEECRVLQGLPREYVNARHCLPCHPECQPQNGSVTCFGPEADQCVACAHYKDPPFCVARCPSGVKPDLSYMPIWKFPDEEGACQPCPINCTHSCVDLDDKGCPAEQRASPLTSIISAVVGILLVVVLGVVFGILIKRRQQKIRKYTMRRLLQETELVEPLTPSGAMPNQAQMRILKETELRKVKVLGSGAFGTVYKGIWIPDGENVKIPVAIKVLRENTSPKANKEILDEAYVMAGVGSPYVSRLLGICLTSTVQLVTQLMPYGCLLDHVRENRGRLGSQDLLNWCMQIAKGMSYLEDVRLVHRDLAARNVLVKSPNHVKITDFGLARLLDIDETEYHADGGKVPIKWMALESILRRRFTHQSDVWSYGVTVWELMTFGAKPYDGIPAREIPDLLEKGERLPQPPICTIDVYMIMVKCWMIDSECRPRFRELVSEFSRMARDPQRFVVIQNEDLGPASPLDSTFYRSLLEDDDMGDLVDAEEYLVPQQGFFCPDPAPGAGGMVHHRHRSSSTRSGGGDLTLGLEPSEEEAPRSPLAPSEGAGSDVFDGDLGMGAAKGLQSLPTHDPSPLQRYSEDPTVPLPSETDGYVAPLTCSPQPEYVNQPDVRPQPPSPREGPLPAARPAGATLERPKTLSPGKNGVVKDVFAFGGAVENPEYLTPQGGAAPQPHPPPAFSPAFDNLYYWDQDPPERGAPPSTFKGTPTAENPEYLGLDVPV

Row | SMILES | viability [1] | Her2 level [2] | viability [3] | viability [4] | viability [5] | differential viability (reversal) ([6]; H69AR cells + 2 uM doxorubicin) | viability [6, 16] | viability [6, 17] | inhibition [7] | inhibition [8] | growth inhibition [9] | growth inhibition [10] | viability increase [11] | viability [12] | viability [13] | inhibition [14] | RAM network inhibition [15]
1 | CCOC(=O)c1c(C)n(OCc2ccccc2)c2ccc3c(no[n+]3[O-])c12 | 60% | 78.5% (inactive) | 60% (inactive) | 64.8% (inactive) | 52.9% (inactive) | -14.2% (inactive) | 67.1% | 52.9% | -3.24% (inactive) | -2.95% (inactive) | -12.4% (inactive) | -11.1% (inactive) | -3.24% (inactive) | 62.8% (inactive) | 62.9% (inactive) | 1.99% (inactive) | 5.8% (inactive)
2 | CC1(C)CC(=O)N(CC(=O)NCc2ccccc2)c2ccccc2S1(=O)=O | 78.5% | 112% (inactive) | 78.5% (inactive) | 106% (inactive) | 92.6% (inactive) | -8.55% (inactive) | 101% | 92.6% | -4.67% (inactive) | -1.33% (inactive) | -3.67% (inactive) | 6.21% (inactive) | -1.93% (inactive) | 107% (inactive) | 100% (inactive) | 0.485% (inactive) | 3.51% (inactive)
3 | CC(C)CCn1c(NCCc2ccccc2)nc2c1c(=O)n(C)c(=O)n2C | 80% | 57.5% (inactive) | 80% (inactive) | 50.8% (inactive) | 81.8% (inactive) | -0.235% (inactive) | 82.1% | 81.8% | -2.93% (inactive) | 2.17% (inactive) | -0.96% (inactive) | 8.48% (inactive) | -2.21% (inactive) | 57.1% (inactive) | 57.4% (inactive) | 1.94% (inactive) | -0.32% (inactive)
4 | Oc1ccc(-c2n[nH]c(=S)n2Cc2ccccc2)cc1 | 90.5% | 120% (inactive) | 90.5% (inactive) | 112% (inactive) | 105% (inactive) | 2.54% (inactive) | 102% | 105% | 5.45% (inactive) | -2.83% (inactive) | 5.8% (inactive) | -5.84% (inactive) | -1.84% (inactive) | 101% (inactive) | 91.2% (inactive) | 0.655% (inactive) | -0.9% (inactive)
5 | Cn1c(=O)cc(NCCc2ccccc2)[nH]c1=O | 97% | 93.5% (inactive) | 97% (inactive) | 50.3% (inactive) | 42.9% (active) | -37.3% (inactive) | 80.2% | 42.9% | -1.82% (inactive) | -8.36% (inactive) | -9.86% (inactive) | 2.05% (inactive) | -5.4% (inactive) | 87.5% (inactive) | 88.3% (inactive) | 0.595% (inactive) | 3.06% (inactive)
6 | O=C(Nc1ccc2c(c1)OCCO2)NC1CCCCC1 | 126% | 98.5% (inactive) | 126% (inactive) | 89.5% (inactive) | 85.9% (inactive) | 3.18% (inactive) | 82.7% | 85.9% | -4.27% (inactive) | -1.13% (inactive) | -1.73% (inactive) | 4.4% (inactive) | -0.85% (inactive) | 86.8% (inactive) | 85.5% (inactive) | 1.55% (inactive) | -0.57% (inactive)
7 | COc1ccc(C2CC(c3cccc(C)c3)n3ncnc3N2)cc1 (stereo not drawn) | 87.5% | 89% (inactive) | 87.5% (inactive) | 88.8% (inactive) | 91.4% (inactive) | -5.74% (inactive) | 97.2% | 91.4% | 5.6% (inactive) | -9.02% (inactive) | 1.04% (inactive) | 5.56% (inactive) | -1.57% (inactive) | 100% (inactive) | 86.1% (inactive) | 0.22% (inactive) | -0.53% (inactive)
8 | COc1ccc(CC(=O)NCc2nnc(SCC(=O)Nc3nccs3)n2-c2ccccc2)cc1 | 99.5% | 98% (inactive) | 99.5% (inactive) | 98.4% (inactive) | 96.6% (inactive) | 2.73% (inactive) | 93.9% | 96.6% | -4.4% (inactive) | -3.67% (inactive) | -3.97% (inactive) | 7.4% (inactive) | -1.27% (inactive) | 102% (inactive) | 96.7% (inactive) | 1.48% (inactive) | 6.87% (inactive)
9 | CC(=O)NC(CCS(C)(=O)=O)C(=O)Nc1cc(C)on1 (stereo not drawn) | 119% | 106% (inactive) | 119% (inactive) | 105% (inactive) | 99.1% (inactive) | 7% (inactive) | 92.1% | 99.1% | -4.67% (inactive) | 0% (inactive) | -14.1% (inactive) | -22.3% (inactive) | 1% (inactive) | 104% (inactive) | 95.7% (inactive) | 1.99% (inactive) | 0.32% (inactive)
10 | Fc1ccc(-c2nnc3ccc(N4CCCC4)nn23)cc1 | 80% | 90.5% (inactive) | 80% (inactive) | 64.2% (inactive) | 94.5% (inactive) | 16.8% (inactive) | 77.7% | 94.5% | -0.27% (inactive) | 8.52% (inactive) | 11.7% (inactive) | 32.5% (inactive) | -5.62% (inactive) | 102% (inactive) | 86.3% (inactive) | 0.685% (inactive) | 5.61% (inactive)
11 | Cc1cc(NS(=O)(=O)c2ccccc2)no1 | 114% | 115% (inactive) | 114% (inactive) | 94.5% (inactive) | 90.7% (inactive) | -1.04% (inactive) | 91.7% | 90.7% | -5.33% (inactive) | 2.83% (inactive) | -14.5% (inactive) | -6.42% (inactive) | 0.56% (inactive) | 99.9% (inactive) | 98.5% (inactive) | 1.86% (inactive) | 5.41% (inactive)
12 | CC1Cc2nc(SCC(=O)Nc3nccs3)n(C)c(=O)c2S1 (stereo not drawn) | 90% | 89% (inactive) | 90% (inactive) | 72.7% (inactive) | 77.8% (inactive) | -0.05% (inactive) | 77.8% | 77.8% | -5.07% (inactive) | -1.67% (inactive) | -2.9% (inactive) | -5.05% (inactive) | -2.52% (inactive) | 105% (inactive) | 96.7% (inactive) | 1.56% (inactive) | 6.27% (inactive)
13 | Cc1cc(C)cc(N2C(=O)CC(N3CCOCC3)C2=O)c1 (stereo not drawn) | 104% | 84% (inactive) | 104% (inactive) | 100% (inactive) | 191% (inactive) | 98.5% (inactive) | 92.2% | 191% | -1.89% (inactive) | 0.82% (inactive) | -9.16% (inactive) | -2.19% (inactive) | -0.95% (inactive) | 102% (inactive) | 92.5% (inactive) | 0.41% (inactive) | 0.87% (inactive)
14 | CC(C)CCNC(=O)Cn1c(NCCC(C)C)nc2c1c(=O)n(C)c(=O)n2C | 121% | 118% (inactive) | 121% (inactive) | 102% (inactive) | 93.7% (inactive) | -0.345% (inactive) | 94% | 93.7% | 1.73% (inactive) | -2.5% (inactive) | -4.12% (inactive) | -0.68% (inactive) | -1.31% (inactive) | 98.2% (inactive) | 92.8% (inactive) | 0.94% (inactive) | -0.63% (inactive)
15 | Cc1ccc(-c2nc3cnccn3c2Nc2ccc3c(c2)OCO3)o1 | 91.5% | 90.5% (inactive) | 91.5% (inactive) | 92.4% (inactive) | 77.7% (inactive) | -13.6% (inactive) | 91.3% | 77.7% | -6.53% (inactive) | -2.83% (inactive) | -15.8% (inactive) | 3.3% (inactive) | -3.1% (inactive) | 95.8% (inactive) | 91.9% (inactive) | 1.34% (inactive) | 12.5% (inactive)
16 | Cc1c(C#N)c2ccccc2n1CC(=O)N1CCc2ccccc2C1 | 102% | 120% (inactive) | 102% (inactive) | 93.5% (inactive) | 94.9% (inactive) | 2.7% (inactive) | 92.2% | 94.9% | 6.67% (inactive) | -3.17% (inactive) | -1.57% (inactive) | -2.33% (inactive) | -3.16% (inactive) | 92.9% (inactive) | 92.7% (inactive) | 2.05% (inactive) | 4.34% (inactive)
17 | Cc1cccc(OCC(=O)N2CCN(C(=O)Cc3ccccc3)CC2)c1 | 102% | 94% (inactive) | 102% (inactive) | 107% (inactive) | 97.3% (inactive) | -0.125% (inactive) | 97.5% | 97.3% | -7.33% (inactive) | -0.97% (inactive) | -11.1% (inactive) | -28.1% (inactive) | -2.39% (inactive) | 85.4% (inactive) | 81.4% (inactive) | 0.285% (inactive) | 0.56% (inactive)
18 | CCN1CCN(C(=O)C2CCN(C(=O)c3cc4sccc4n3CC)CC2)CC1 | 104% | 104% (inactive) | 104% (inactive) | 115% (inactive) | 83% (inactive) | -15.3% (inactive) | 98.3% | 83% | -5.07% (inactive) | 3.67% (inactive) | -13.3% (inactive) | -13.5% (inactive) | -1.69% (inactive) | 105% (inactive) | 95.5% (inactive) | 0.53% (inactive) | 0.58% (inactive)
19 | COc1ccc2c(c1)CCc1cc(C(=O)N3CCN(c4ccc(N5CCOCC5)nn4)CC3)sc1-2 | 93.5% | 79% (inactive) | 93.5% (inactive) | 98.4% (inactive) | 63.7% (inactive) | -11.4% (inactive) | 75.1% | 63.7% | -3.08% (inactive) | 0.33% (inactive) | 3.63% (inactive) | 3.83% (inactive) | -1.37% (inactive) | 60.4% (inactive) | 59% (inactive) | 0.905% (inactive) | 0.73% (inactive)
